# The supplement of paper PMC10681739
# Experiments:
# [1] = target: T1, ETS1 (UniProt P14921); test: ETS1 binding intensity (PBM fluorescence), ETS1 alone (arbitrary fluorescence units); higher = stronger binding; conditions: ETS1 concentration 1 nM; RUNX1 concentration 0 nM
# T1 sequence: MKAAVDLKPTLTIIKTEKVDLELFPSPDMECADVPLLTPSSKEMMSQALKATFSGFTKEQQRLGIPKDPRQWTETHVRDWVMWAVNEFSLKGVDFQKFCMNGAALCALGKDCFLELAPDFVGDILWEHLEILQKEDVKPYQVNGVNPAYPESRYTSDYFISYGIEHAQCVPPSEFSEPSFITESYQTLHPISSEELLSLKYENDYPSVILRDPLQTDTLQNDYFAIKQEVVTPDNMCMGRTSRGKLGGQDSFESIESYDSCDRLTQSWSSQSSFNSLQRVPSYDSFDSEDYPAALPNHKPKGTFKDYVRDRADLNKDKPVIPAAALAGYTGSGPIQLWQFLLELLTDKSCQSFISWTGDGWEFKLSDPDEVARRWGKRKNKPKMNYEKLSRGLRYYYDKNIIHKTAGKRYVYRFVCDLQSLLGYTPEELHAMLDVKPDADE
# [2] = target: RUNX1 (UniProt Q01196); test: RUNX1 binding intensity (PBM fluorescence), RUNX1 alone (arbitrary fluorescence units); higher = stronger binding; conditions: RUNX1 concentration 2 nM; ETS1 concentration 0 nM
# Procedure: (§1)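 Cooperative gcPBM on 36-bp genomic probes with neighbouring ETS1 and RUNX1 sites. Recombinant human RUNX1 (2 nM) was incubated alone or with ETS1 (25 nM) and detected with anti-RUNX1 antibody plus Alexa488 secondary. Values are medians over 4 replicate spots; the RUNX1+ETS1 data were normalised to the RUNX1-only data. The probes sit in constant array flanks that are not printed.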
# [3] = target: T1, ETS1; test: ETS1 binding intensity (PBM fluorescence) in presence of RUNX1, normalised to ETS1-only experiment (arbitrary fluorescence units); higher = stronger binding; conditions: ETS1 concentration 1 nM; RUNX1 concentration 25 nM
# [4] = target: RUNX1 (UniProt Q01196); test: RUNX1 binding intensity (PBM fluorescence) in presence of ETS1, normalised to RUNX1-only experiment (arbitrary fluorescence units); higher = stronger binding; conditions: RUNX1 concentration 2 nM; ETS1 concentration 25 nM
# Procedure: as §1
# 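Throughout, for RUNX1 binding intensity (PBM fluorescence) in presence of ETS1, normalised to RUNX1-only experiment: Full-length recombinant human ETS1 or RUNX1 bound to double-stranded 36-bp genomic probes on microarrays, detected by protein-specific primary antibody and Alexa488 secondary, spot fluorescence as median of four replicate spots.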
# 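Throughout, for RUNX1 binding intensity (PBM fluorescence), RUNX1 alone: Full-length recombinant human RUNX1 bound to double-stranded 36-bp genomic probes on a high-density microarray, scored as Alexa488 fluorescence per spot via anti-RUNX1 antibody, median of four replicate spots.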
# Sequence of RUNX1 (Q01196 whole entry): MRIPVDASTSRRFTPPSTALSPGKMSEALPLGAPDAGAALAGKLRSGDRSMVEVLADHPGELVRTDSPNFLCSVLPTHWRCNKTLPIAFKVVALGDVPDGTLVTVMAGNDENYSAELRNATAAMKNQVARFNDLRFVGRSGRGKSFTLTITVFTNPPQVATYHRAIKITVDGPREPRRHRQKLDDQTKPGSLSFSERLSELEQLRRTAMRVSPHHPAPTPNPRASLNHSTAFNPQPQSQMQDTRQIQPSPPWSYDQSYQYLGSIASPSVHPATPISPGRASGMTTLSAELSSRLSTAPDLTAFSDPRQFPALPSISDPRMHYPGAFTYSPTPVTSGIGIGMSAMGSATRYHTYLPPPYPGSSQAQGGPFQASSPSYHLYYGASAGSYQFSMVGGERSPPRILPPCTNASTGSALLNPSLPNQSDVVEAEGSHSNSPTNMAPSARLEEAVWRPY
Sequence,ETS1 binding intensity [1],RUNX1 binding intensity [2],ETS1 binding intensity [3],RUNX1 binding intensity [4]
GCCCACCCGCTTCCGGTTGTGGGCCCCGCCCGCCGA,5540,801,7350,7040
ACTTTCGCGACGCAGGAAGCGCCCACAAAGGGAGGA,2020,802,3000,889
CTGCTAGCGGAAGCAGCCAAGCCCACAGGCTCCAGG,942,732,1140,1040
TGTTTTTGTTTCCGTTTACAAACCACAACAAAGGTG,736,2390,1620,4730
AGTGGATAGCACTTCCTTCTCTTACCACAGTTCCTT,365,1020,558,1610
TGGCTTGTTTCCGGTTCCTCTGTGGCGCCGTTCTCG,3480,938,2820,2890
CTCTCCACCTCCTTCCGACCAGGACCGCACCCCCCC,986,1990,939,1650
TTAAACACGGAAGTGCATCGGTTGTTGTGGTTATTC,1260,845,4360,1150
AGCTTTCCTTTTCCGGTTGCGGCGCCGCGCGTTGAT,1800,926,1820,2340
GATACCTAGAAGCCAGGAAACCGCGAGCTGCAGTCC,1080,1190,2130,1380
GTGAGAGGAAGTGGGCGCTGGTTTAATGTGGTCAGC,1010,834,5410,2360
ATCCCACTATAGGAAGCTTCTCTGTGGTTTTGAGCC,369,1370,1640,1910
CCCTGACTTTTACGGAAATAGCGGTCCAAAAGCGCC,986,880,1080,1160
CTGGAGAGGATGTGGCCCCAGTGTGGTTCTGTAACT,610,837,776,1170
TAAAACACCAGGAAACTCTGTGGTGAGTGGGAGGTG,787,1060,1220,903
GGACTTCCTGAACTGGGAGGTCACCGACCACAACCT,354,831,671,1740
CGAGATCCTGGCCACGGATGCGGTGGCCGCGCCTCT,414,795,660,975
TTAGCACATCCTGGGTACACAGACCACAGCCTCCTC,367,972,475,2140
AAAACAACTCCAGGATGTGGTTTTACTCAGAATGTA,1310,928,7410,2710
GCCGGGCACCCCGGAAGACCGCTGGGAACCGGCTTT,1080,656,1070,1080
ACAGGCTGTCTGCTTCCGTCAGCGGTTATTCCCTTG,523,882,602,1340

Sequence,ETS1 binding intensity [1],RUNX1 binding intensity [2],ETS1 binding intensity [3],RUNX1 binding intensity [4]
ACAGGAAATGTTAGAGGTTGAGTTAGCGGTTATGAG,1620,833,3640,914
TGTGGAGACAGGAAGCACTAACCTCAAACCTCTTTC,2730,908,8830,1770
TGCTCAAATGCAGGATGTGGTCTGAGAGTTTCTCCT,1910,693,6550,1680
ACTAGAAGCGGAAGTAGTTGTGGGCGCCTTTGCAAC,5720,662,7470,1410
GGCGGTGACCGGAAGAGCTGAGTCACCGCAGGCGAC,4020,813,11300,1600
AATAAAGCTACAGACTTCCGCCCACAGGTCGCCGCT,1020,789,1280,1360
GTTCTTCCACGTCCGCGTTACCCACAACGGCAGTGG,564,1020,606,1090
GGCGGAAGCTGCCGCTGCCTTGCGCCCCCACACACG,640,818,685,1040
CCCTGGGGCCCCACTTCCTTGCCCACAAGAAAGGAC,395,1020,446,1360
AGAAGCTGCACCCGGAAATGAAACCACCAGGACCTC,4630,887,9310,1380
GTGGCGGGGCGGAAGTTCACATGTGTGGTATGTAGA,2720,940,5000,1430
TGGCTGTCACTTCCTGTCCCACTGTGGTTCCTGGGA,4940,763,5740,1820
CAGGTTGTTGAGGATGTGGAGAAACCGCAACCTCGT,581,3670,7360,6690
TTTACAGGAAATTACAGGGGTTAAACCAAACCACAA,986,941,1140,1820
CCACCACTCTAAGCAGGATGCGGTGCGACCCAAGAG,1390,815,2470,972
GTCCTCTTCCTGTCCCCCAGGTGGGCATGTGGTTTG,519,988,751,1790
CCAACACAGGAAATAATTTGAAACCACAATCAGAAA,1270,1290,4460,3290
GAGCCGGAAGTGAAGGAGGGCTTGTGGGAGATGGAG,2710,713,3090,1210
GATGGGCGAGTCAGGAAACCACAGCTCTGAGGGTGG,607,950,1190,1300
TGGGCAAGATATCCTGGAAGTGGTTAAAAAAAATTA,687,739,1050,1060
GTGACGGATATCCACCGGGCCCTGTGGTTTCCAACA,394,822,1200,986

Sequence,ETS1 binding intensity [1],RUNX1 binding intensity [2],ETS1 binding intensity [3],RUNX1 binding intensity [4]
TTCGGATTCCCGGAAGAACCCGCAGCAGCTCCCAGG,792,789,1020,1190
CGACTTCCGTCCCTGGGTGGGATCGAACCACCAACC,532,1100,540,2780
GACTGCACTTCCTCTGCTTCGAGGTCGGTGGTTAGC,535,874,653,1450
CCTGCTGCTTCCGCCCGGAGTTGTTGTGGGCTCCAG,643,806,661,1870
GGGTGCTTCCTATAAACAATGACTCATTACCGCACT,425,920,474,976
CCACCCTCCGTCCGGCCGCGACCGCGAGGAGGAAGA,948,841,1060,1130
TTAAGGAGCTTCCGGGGCCGCGGGTAGAGGCGGGTG,629,676,741,1420
AGGCTCATTTCCTGTTTTCATGTGGTTTAGAGAAAA,2630,1320,5130,3930
GTGCCCCGGACCTACGGATACCACACACAGACAGGC,470,928,460,869
CAACTGACCGGACAGAACACAGCCACAAAACACGAG,512,944,507,824
GGATTAGAACTGCTTCCTCCTGTGGTTTACCAGAAA,417,923,595,1840
TCGCCCGCCGCTTCCTGTCGCGGCGCCGCAGAGGCC,1740,821,1890,3000
AGCAGGAAGTATGTTGAAAGTCATAACCACAGCAAA,908,776,3050,1020
GAGTTCTAGACTACAGGATGTGGTTAGAAGAAAAGA,4670,837,56900,4800
AGCCCCTACCACTTCCCCCCACAGCAGTTCTGAGAT,720,1410,755,2250
AGTCAAACAGGATGTGGCTGGGGAGGCGGTTGTCAC,3750,725,4660,2040
CTGCGCGGCCGGAAGTCGGCGGTTTCCCAGACGACG,20800,759,30000,2820
CGGAGGCGGCCGGAAGTAGCGCTGCGGTTGGCAGCT,16800,937,64100,6060
AGGTCTCCGGAAGTGGGTCTGCGGCGCGCGGGATGC,6040,637,8540,3290
CGGGCGAGCGCAGGATGCGGTTGTCGAACGCGCGGC,764,762,1050,1100
CCCTTGCCAGAGGAAGCCACTGCCACCGCAGAAGCA,417,970,1740,1080

Sequence,ETS1 binding intensity [1],RUNX1 binding intensity [2],ETS1 binding intensity [3],RUNX1 binding intensity [4]
GCTTGTCTTCCGGTTTCGTCGCCGCCGCAGGCGCAC,1730,840,1880,1780
CGGGGCTTCCGGCGCGCTGCCTTGTGGGCACGGTAG,591,711,611,1390
GCCAGGGCAGGAAGTTGCTAACCGCCCCAGAGCAGG,2840,804,4850,1460
GACAGGAAGCCCGCGGCAGCCTCCGTGGTTGCAGAT,562,773,687,1090
AAGTTTTGGGTTTTCCGCCCACAGCCGCCGAAAGTG,630,888,684,1090
CACTCCCCGCATCCGGTCTGCGGCGCGCTCGGGGCC,3830,912,4710,29400
ACACCGGAAGCCCAACAGCATGCCGAGTAACCACCC,1120,864,1170,1310
CAGTCAAGAGGAAATTATAAACCACTGCCTCTTTGA,599,833,744,909
CTGCCTTTCCTGCTAGGGTACAAACCACAGCCTTAG,369,1360,774,1640
ACCTCATCCTGCTGTTCTTGTGTGTGGTTGAGCAGT,453,944,432,1340
GGCACCGGAAGTAGAGCTGCCCCTAGTTGCGGCAGT,9240,767,12800,1380
TCCCGAGAGCCGGAAGCAGCCGCAGGCCCCGCCACA,3950,778,4410,1330
GGGGAACGGAAGCTGCTGTCGTTACTGGCGGTTGTA,1510,767,1320,929
CCAACTTTTGAGGGATGTGGTTACGTTTTCTAGATC,366,1410,1440,1620
GGGGCTGGGAAAGGATGTGGTAAGGGCCAGTCAGTC,884,749,3240,1920
CCAGAGCACATCCTACACGCACCACAACCTGAAAAC,453,1250,396,1470
AAAAGGCACCAGGAAATGACAGCACCGCAGCACGCC,1290,717,2020,871
ATCACTTGTTTCCGCCAGCAAACCACAGGTCCCCAG,417,1550,811,3750
